# Experimental data: ChEMBL document CHEMBL3988442, “University of Dundee, Small-Polar-MMV Screening Library” (2021)
# For some of these results: Results with a measured potency or affinity are listed apart.
# Legend:
# Set-up in all cases: scale not given: direction of the effect not stated beside the values
# [1] = molecular target: Protein translocase subunit SecA (Escherichia coli (strain K12)) (UniProt P10408); test: Assay to Identify E. coli SecA ATPase Inhibitors; assay type: functional; details: 30 µM
# [2] = molecular target: T1, Ubiquitin-activating enzyme e1, putative (Leishmania donovani (strain BPK282A1)) (UniProt E9BSI1); test: Leishmania donovani Ubiquitin Activating Enzyme (LdE1); assay type: functional; details: 30 µM
# T1 sequence (whole entry): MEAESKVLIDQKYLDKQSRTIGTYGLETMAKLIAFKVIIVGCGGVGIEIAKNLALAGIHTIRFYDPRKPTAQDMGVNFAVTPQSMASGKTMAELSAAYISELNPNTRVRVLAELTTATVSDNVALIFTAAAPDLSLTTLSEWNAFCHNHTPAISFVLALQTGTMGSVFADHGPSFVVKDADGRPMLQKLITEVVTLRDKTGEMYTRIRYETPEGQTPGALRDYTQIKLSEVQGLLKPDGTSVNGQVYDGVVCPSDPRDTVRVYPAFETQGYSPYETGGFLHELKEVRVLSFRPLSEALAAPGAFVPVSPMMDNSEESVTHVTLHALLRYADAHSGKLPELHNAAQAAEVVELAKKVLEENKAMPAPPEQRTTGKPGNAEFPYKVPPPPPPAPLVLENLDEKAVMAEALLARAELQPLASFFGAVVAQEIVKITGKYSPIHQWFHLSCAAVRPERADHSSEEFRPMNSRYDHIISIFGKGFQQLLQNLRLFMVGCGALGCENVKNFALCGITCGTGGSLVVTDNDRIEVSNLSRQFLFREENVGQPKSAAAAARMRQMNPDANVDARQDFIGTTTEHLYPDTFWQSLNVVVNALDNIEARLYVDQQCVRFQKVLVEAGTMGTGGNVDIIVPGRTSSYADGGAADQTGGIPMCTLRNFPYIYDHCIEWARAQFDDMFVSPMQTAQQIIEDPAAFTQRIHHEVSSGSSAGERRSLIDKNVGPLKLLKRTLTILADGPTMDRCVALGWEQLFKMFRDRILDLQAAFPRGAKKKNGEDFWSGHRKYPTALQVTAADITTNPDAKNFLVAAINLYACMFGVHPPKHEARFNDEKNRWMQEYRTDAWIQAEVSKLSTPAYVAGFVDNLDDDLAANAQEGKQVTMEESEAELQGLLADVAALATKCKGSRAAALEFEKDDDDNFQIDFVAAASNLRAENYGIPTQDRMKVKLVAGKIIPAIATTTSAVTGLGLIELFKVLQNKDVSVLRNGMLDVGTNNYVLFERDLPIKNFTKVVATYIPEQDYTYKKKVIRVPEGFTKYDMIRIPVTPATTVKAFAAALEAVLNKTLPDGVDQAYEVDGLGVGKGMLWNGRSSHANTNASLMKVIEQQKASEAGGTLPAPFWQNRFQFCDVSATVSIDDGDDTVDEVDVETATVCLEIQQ
# [3] = molecular target: AMP-activated protein kinase, AMPK (Homo sapiens) (UniProt P54646+O43741+P54619+Q9UGJ0+Q9Y478+Q13131+Q9UGI9); test: AMP-dependent Kinase enzyme assay. An in vitro enzyme assay that detects ADP turnover that is directly proportional to AMPK activity. This uses naive AMPK that is activated during the assay with MK-8722; assay type: functional; details: 30 µM
# [4] = molecular target: Sialic acid-binding Ig-like lectin 9 (Homo sapiens) (UniProt Q9Y336); test: Hs-Siglec9 ALPHAscreen SOP 20170721; details: 10 µM
# Trypanosoma cruzi = test: Trypanosoma cruzi phosphomannomutase and mannose-1-phosphate guanylyltransferase assay; assay type: functional; details: 10 µM
# [5] = molecular target: T2, Arginase-2, mitochondrial (Homo sapiens) (UniProt P78540); test: in vitro enzyme assay to detect the production of urea directly proportional to the activity of Arginase II; assay type: functional; details: 33.3 µM; further: in the data most compounds retested in dose-response had high values
# T2 sequence (whole entry): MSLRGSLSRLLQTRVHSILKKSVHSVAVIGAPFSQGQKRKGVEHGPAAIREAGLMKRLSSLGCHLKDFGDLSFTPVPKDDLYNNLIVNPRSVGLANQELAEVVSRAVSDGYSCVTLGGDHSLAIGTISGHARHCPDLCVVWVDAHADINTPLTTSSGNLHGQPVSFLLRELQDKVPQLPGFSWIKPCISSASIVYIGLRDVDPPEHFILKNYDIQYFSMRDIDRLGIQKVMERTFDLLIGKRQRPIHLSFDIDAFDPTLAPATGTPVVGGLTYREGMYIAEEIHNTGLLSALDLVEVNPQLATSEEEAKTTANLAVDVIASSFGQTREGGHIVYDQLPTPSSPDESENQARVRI
# [6] = molecular target: T3, Proteasome subunit beta (Trypanosoma cruzi) (UniProt O96673); test: Trypanosoma cruzi proteasome chymotrypsin-like activity (TcProtChymo) assay.; further: in the data most compounds retested in dose-response had high values; assay type: functional; details: 9.37 µM
# T3 sequence (whole entry): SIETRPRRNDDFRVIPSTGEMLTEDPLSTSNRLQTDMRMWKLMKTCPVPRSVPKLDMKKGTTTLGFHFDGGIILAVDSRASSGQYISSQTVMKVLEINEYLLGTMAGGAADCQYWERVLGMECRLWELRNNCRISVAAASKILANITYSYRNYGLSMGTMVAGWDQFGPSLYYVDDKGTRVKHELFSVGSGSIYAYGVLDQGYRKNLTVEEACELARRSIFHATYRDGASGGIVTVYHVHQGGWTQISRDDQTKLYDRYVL
# Homo sapiens = organism: Homo sapiens; test: To identify inhibition of the IFN signalling (Jak-Stat) pathway via expression of an eGFP reporter gene under the control of an IFN-stimulated response element (ISRE) containing MxA promoter.; assay type: functional; details: 30 µM
# [7] = molecular target: T4, Tyrosyl-tRNA synthetase, putative (Trypanosoma cruzi (strain CL Brener)) (UniProt Q4DSP6); test: Trypanosoma cruzi tyrosyl tRNA synthetase (TcYRS) _High Tyrosine SOP; assay type: functional; details: 30 µM; further: in the data most compounds retested in dose-response had high values
# T4 sequence (whole entry): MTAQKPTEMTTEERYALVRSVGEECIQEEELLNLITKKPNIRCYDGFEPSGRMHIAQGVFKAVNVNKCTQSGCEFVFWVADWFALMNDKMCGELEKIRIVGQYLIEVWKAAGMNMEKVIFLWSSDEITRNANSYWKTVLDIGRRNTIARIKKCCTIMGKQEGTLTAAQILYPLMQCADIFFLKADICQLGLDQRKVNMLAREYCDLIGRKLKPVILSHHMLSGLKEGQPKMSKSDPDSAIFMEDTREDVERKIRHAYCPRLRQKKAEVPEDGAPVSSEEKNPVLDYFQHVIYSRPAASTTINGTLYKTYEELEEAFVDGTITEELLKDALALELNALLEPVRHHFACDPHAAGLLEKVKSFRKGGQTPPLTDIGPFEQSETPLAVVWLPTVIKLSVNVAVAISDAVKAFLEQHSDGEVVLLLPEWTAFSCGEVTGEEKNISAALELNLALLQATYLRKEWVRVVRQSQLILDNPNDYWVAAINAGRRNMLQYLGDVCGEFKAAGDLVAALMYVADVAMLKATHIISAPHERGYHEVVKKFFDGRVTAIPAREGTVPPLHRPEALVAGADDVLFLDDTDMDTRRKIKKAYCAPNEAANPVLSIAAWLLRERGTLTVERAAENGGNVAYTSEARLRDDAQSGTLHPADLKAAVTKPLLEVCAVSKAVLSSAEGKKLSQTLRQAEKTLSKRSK
# [8] = molecular target: T4, Tyrosyl-tRNA synthetase, putative (Trypanosoma cruzi (strain CL Brener)); test: Trypanosoma cruzi tyrosyl tRNA synthetase (TcYRS) SOP; assay type: functional; details: 30 µM
# [9] = molecular target: Chromo domain-containing protein 1 (Saccharomyces cerevisiae (strain ATCC 204508 / S288c) (Baker's yeast)) (UniProt P32657); test: ScCHD-1 Enzyme Inhibition Assay; assay type: functional; details: 30 µM; further: in the data most compounds retested in dose-response had high values
# Chain of Chromo domain-containing protein 1 (Saccharomyces cerevisiae (strain ATCC 204508 / S288c) (Baker's yeast)) (P32657 whole entry, the tested form may be a part): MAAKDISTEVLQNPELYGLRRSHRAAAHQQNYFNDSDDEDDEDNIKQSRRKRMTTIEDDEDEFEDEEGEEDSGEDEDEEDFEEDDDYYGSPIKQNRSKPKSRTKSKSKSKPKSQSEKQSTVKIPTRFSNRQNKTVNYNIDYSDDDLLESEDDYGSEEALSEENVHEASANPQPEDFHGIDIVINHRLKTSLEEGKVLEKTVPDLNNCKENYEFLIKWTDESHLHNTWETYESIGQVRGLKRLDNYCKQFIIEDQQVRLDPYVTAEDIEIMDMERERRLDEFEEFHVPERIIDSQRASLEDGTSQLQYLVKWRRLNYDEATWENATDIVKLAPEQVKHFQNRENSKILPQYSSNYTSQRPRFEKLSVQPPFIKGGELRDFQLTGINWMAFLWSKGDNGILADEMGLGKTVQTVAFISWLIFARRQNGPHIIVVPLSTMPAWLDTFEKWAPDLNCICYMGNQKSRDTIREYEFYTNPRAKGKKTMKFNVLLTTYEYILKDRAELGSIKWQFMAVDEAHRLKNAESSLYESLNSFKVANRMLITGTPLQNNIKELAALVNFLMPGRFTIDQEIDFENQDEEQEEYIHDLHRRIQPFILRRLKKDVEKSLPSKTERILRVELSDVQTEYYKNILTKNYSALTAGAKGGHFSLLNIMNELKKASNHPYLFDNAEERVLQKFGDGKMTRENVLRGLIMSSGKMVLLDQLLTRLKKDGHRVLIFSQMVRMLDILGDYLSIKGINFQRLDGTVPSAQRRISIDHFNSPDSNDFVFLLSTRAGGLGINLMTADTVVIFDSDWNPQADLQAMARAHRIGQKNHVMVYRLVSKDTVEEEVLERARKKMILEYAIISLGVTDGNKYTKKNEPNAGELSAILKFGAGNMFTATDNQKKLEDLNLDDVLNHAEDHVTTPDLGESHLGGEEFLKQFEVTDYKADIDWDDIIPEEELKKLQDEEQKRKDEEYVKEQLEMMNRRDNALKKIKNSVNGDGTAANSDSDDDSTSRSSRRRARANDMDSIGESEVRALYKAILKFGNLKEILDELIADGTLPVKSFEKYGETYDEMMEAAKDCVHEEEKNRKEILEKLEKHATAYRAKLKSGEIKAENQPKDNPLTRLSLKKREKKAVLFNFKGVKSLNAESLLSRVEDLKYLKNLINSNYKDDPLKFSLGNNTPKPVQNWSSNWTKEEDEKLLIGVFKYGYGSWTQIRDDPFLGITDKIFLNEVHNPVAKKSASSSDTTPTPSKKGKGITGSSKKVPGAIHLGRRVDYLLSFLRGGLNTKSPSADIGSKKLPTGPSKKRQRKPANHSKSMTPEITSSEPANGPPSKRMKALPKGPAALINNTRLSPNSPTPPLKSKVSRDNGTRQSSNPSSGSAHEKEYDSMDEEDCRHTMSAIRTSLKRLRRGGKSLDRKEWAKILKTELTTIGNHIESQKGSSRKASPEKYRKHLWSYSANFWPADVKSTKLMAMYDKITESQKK
# Chain of Sialic acid-binding Ig-like lectin 9 (Homo sapiens) (Q9Y336 whole entry): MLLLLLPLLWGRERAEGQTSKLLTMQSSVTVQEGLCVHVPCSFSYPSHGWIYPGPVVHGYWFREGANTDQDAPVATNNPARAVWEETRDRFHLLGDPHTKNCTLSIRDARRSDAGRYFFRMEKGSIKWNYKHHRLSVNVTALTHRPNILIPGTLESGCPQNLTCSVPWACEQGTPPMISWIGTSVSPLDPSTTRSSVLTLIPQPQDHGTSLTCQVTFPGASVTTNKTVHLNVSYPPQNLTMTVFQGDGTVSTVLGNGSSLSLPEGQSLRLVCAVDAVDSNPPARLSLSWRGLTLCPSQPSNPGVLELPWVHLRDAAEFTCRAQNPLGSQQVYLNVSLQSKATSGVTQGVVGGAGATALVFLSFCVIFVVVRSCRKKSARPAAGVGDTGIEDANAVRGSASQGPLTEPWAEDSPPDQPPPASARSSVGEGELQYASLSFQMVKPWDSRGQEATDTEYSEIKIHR
# Chain of Protein translocase subunit SecA (Escherichia coli (strain K12)) (P10408 whole entry): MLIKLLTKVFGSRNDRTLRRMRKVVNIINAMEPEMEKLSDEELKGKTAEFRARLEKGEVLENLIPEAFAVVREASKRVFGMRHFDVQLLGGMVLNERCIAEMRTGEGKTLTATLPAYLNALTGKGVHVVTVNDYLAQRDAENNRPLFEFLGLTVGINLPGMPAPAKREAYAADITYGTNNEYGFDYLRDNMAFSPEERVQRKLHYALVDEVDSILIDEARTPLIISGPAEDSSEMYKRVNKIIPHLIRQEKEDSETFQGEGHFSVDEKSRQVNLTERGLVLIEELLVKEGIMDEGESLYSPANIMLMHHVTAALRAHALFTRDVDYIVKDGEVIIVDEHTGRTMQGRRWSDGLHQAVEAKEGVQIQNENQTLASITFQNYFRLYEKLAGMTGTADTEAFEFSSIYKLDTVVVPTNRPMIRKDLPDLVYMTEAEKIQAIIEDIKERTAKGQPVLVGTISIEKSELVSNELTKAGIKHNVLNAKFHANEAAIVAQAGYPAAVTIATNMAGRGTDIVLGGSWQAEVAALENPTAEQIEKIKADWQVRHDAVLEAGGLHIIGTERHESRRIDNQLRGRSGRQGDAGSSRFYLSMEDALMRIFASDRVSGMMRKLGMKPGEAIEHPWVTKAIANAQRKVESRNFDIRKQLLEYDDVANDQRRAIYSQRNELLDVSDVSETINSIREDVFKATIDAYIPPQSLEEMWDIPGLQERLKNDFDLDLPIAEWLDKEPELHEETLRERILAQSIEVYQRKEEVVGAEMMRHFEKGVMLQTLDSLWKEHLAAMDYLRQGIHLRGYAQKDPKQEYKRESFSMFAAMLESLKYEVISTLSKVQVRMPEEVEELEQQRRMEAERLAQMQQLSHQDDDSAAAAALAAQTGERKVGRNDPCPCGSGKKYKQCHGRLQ
SMILES,Percent Effect [1] [%],Percent Effect [2] [%],Percent Effect [3] [%],Percent Effect [4] [%],Percent Effect (Trypanosoma cruzi) [%],Percent Effect [5] [%],Percent Effect [6] [%],Percent Effect (Homo sapiens) [%],Percent Effect [7] [%],Percent Effect [8] [%],Percent Effect [9] [%]
Cc1nn(C)c(N(C)C)c1CNCC(O)COc1ccc(F)cc1 (stereo not drawn),-3.9,2.74,-7.44,-8.06,-1.57,0.909,12.2,-14.5,4.3,12.5,-3.3
Cc1ccc(S(=O)(=O)Nc2ccc(=O)n(C)c2)cc1,-2.01,20.2,-48.5,-4.13,2.55,4.18,17.1,36,6.4,13.9,-4.02
CNC(=O)CC1CCN(Cc2nc(-c3ccc(SC)cc3)oc2C)CC1,-7,2.7,-0.898,2.66,-2.7,-0.952,11.7,13.2,7.94,0,-2.7
CCn1nc(C)c(CCn2ccnc2-c2cc3n(n2)CCCNC3)c1C,-3.39,2.67,0.691,0.912,-3.02,4.17,8.2,12.4,2.73,8.64,-6.3
FC(F)(F)COCCN1CCCC(c2noc(C3CC3)n2)C1 (stereo not drawn),-2.95,5.33,-7.13,6.38,7.3,-0.521,16.7,16.5,3.83,11.1,101
Cn1c(C(=O)N2CCC(C(=O)N3CCCC3)CC2)c(Cl)c2ccccc21,-4.1,5.33,-1.92,6.11,2.82,2.6,25.5,0.0464,8.2,13.6,-6.83
Cc1c(C(=O)NC(C)C(C)C)nnn1-c1cccc2c1CCN(C)C2 (stereo not drawn),-4.44,10.5,-6.99,3.62,1.85,-17.8,7.19,3.15,3.19,0,-11.2
CC(=O)Nc1cccc(C(=O)Nc2cnc3n2CCCC3)c1,-3.85,4.17,-0.344,0.164,-1.46,3.53,6.14,17.5,4.21,5.13,-3.23
